# Measurements from the supplement of paper PMC10849652.
# The full data set covers some 7,900 targets. This sample favours those with a hit. About 0.6% of all pairs of compound and target were hits. Unmarked numbers belong to inactive results.
# Compound: COC(=O)N[C@@H](C)CNc1nccc(-c2cn(C(C)C)nc2-c2cc(Cl)cc(NS(C)(=O)=O)c2F)n1 [encorafenib]
# Assay: log2 fold change, soluble protein after heating vs DMSO (PISA); higher = thermal stabilisation; K562 cells, 10 uM, 30 min; active = over 0.2 and 3.5 SD of the protein, either way, in both replicates (recomputed)
# Summary of the method: (§1)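 K562 cells at 2×10^6 cells/mL were treated with 10 μM compound for 30 min. Aliquots were heated for 3 min across 48°C-58°C, pooled, and extracted in PBS with 0.5% NP-40 at 4°C; soluble protein was the supernatant after 21,000xg for 90 min. Soluble protein was quantified by TMTpro 16plex LC-MS/MS with channel sums equalised, and reported as log2 fold change in thermal stability against DMSO controls, with values from duplicates.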
# Sequence of UniProt Q92844 (Q92844 whole entry, looked up): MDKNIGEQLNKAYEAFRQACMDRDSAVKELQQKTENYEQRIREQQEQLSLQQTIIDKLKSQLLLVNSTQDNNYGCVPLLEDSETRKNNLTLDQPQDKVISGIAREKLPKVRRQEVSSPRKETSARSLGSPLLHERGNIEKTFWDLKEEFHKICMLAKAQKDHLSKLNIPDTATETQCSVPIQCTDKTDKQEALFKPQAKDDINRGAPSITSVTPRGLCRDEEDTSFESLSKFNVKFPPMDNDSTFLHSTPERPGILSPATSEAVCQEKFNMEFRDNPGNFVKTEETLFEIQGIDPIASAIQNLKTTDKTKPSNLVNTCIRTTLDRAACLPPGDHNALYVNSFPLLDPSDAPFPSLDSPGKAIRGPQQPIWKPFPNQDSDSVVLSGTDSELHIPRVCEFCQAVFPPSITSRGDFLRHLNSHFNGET
# Sequence of UniProt O15400 (O15400 whole entry, looked up): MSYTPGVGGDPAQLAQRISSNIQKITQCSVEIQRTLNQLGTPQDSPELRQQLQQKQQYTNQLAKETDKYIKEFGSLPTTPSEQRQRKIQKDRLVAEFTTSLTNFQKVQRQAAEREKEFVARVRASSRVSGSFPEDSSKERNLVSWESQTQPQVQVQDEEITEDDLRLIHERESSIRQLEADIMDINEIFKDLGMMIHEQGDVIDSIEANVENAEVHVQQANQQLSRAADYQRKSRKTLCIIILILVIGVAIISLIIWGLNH
# Sequence of UniProt Q9BW92 (Q9BW92 whole entry, looked up): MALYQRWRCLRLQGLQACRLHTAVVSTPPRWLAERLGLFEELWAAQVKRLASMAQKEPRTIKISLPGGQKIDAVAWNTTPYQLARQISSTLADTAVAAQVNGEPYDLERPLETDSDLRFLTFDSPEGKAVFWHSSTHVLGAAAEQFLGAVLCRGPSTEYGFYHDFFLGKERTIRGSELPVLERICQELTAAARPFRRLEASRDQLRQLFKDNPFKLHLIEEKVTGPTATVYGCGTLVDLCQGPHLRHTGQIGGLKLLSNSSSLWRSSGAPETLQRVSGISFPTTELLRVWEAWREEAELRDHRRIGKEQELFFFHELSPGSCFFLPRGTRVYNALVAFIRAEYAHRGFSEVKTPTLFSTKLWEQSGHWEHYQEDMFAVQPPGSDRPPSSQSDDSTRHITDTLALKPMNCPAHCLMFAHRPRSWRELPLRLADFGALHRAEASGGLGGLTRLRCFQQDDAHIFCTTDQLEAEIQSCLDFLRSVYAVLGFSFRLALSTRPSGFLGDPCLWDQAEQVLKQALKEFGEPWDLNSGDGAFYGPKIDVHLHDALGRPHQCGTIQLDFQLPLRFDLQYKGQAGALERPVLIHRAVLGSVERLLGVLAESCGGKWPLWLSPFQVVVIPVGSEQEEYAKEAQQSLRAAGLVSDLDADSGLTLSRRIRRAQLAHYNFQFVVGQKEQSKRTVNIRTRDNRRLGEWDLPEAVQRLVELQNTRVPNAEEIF
# Sequence of UniProt Q9UKI8 (Q9UKI8 whole entry, looked up): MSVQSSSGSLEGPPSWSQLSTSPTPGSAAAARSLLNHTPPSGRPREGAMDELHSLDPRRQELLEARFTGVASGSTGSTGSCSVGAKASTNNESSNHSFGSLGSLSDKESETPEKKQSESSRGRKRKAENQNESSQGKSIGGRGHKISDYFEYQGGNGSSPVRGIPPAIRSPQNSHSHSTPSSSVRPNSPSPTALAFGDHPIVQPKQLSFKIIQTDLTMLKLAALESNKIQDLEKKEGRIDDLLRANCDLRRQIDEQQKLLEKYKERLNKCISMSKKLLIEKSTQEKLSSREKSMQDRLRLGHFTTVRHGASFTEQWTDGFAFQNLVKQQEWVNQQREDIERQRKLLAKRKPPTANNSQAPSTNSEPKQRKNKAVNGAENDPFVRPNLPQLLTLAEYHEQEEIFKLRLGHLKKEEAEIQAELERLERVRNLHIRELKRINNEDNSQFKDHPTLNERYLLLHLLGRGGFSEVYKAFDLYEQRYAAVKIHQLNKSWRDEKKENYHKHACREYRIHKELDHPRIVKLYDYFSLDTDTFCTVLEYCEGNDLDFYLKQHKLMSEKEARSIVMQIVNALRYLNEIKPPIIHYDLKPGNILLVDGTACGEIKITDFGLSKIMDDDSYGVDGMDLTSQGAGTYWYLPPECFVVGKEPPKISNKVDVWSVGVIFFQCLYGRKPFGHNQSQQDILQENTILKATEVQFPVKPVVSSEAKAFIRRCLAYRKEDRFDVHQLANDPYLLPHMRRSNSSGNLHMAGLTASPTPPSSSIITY
# Sequence of UniProt Q8NEW0 (Q8NEW0 whole entry, looked up): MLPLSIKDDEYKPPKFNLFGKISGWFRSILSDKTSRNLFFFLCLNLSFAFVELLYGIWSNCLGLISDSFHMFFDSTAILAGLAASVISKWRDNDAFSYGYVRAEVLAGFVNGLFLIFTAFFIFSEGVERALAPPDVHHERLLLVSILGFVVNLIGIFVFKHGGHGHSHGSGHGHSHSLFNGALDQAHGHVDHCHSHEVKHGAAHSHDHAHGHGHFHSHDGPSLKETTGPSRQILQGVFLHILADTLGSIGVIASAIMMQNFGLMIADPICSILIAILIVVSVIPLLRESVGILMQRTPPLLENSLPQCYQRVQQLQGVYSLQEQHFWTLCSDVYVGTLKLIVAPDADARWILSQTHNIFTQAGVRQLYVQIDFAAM
# Sequence of UniProt P78383 (P78383 whole entry, looked up): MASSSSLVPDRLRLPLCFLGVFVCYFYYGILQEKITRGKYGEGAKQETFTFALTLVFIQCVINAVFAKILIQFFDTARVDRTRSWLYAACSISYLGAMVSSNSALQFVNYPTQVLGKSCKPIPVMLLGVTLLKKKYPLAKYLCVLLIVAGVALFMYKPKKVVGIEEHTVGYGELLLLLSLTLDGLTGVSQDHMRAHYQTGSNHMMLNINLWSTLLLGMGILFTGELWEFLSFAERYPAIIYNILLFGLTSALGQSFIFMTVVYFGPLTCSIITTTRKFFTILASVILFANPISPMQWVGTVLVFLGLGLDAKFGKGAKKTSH
# Sequence of UniProt P23497 (P23497 whole entry, looked up): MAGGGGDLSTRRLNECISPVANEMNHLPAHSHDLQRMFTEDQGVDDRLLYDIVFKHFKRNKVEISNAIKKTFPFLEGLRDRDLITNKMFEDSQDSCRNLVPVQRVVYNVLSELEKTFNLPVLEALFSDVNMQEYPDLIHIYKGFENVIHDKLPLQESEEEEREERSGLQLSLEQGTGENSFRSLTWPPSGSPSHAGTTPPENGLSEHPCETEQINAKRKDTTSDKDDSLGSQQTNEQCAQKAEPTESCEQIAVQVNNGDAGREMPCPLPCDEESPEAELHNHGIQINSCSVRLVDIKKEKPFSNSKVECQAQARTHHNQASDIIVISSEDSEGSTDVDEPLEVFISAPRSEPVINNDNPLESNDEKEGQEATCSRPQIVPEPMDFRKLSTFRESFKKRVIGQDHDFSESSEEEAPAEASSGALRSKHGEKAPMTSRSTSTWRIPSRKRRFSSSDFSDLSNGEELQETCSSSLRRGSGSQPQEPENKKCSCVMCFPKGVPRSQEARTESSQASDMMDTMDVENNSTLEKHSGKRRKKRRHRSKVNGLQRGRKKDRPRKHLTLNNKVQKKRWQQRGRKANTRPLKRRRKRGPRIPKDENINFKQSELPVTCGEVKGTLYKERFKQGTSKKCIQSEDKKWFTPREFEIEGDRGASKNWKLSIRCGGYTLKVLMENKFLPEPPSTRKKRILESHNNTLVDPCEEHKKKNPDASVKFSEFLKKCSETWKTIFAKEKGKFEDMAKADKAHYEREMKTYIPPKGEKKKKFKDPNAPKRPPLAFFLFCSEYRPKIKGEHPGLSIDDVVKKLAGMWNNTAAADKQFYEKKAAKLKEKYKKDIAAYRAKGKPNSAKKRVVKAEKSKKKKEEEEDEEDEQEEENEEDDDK
# Sequence of UniProt Q9Y5J6 (Q9Y5J6 whole entry, looked up): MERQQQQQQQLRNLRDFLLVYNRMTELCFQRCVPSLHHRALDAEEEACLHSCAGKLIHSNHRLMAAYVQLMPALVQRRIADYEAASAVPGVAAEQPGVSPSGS
# Sequence of UniProt Q93075 (Q93075 whole entry, looked up): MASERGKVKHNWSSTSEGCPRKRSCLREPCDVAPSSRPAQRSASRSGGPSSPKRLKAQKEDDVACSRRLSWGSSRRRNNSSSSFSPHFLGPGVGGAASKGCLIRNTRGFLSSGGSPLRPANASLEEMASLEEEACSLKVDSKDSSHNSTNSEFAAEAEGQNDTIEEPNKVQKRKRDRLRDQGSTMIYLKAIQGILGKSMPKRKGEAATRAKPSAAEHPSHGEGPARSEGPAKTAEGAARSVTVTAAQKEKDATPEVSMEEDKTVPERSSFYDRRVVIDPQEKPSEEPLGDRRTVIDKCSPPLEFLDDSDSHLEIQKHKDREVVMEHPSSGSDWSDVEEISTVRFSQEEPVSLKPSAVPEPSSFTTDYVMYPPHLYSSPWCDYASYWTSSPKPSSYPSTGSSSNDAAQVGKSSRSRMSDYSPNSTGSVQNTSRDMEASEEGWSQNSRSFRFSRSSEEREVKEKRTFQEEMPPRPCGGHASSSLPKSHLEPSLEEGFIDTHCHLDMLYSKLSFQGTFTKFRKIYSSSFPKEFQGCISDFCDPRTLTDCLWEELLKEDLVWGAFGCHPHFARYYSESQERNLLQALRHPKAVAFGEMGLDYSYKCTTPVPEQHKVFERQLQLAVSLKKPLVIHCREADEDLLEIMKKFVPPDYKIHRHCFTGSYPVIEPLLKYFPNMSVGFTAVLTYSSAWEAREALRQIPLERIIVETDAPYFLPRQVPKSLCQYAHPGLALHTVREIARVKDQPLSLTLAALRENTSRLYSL
# Sequence of UniProt Q13247 (Q13247 whole entry, looked up): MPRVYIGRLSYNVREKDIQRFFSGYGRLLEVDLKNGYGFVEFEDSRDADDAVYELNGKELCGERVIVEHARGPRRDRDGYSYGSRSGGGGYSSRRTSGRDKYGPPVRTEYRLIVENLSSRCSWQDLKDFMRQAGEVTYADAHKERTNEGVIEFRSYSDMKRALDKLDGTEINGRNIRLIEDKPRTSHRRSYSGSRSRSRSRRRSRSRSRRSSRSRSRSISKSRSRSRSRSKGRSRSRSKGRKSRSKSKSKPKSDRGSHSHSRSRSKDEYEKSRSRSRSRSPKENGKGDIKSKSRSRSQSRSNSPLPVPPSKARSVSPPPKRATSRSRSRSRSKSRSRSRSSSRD
row,Target,log2 fold change
1,STAM2 (UniProt O75886),0.027
2,SP100 isoform 4 (UniProt P23497),-0.06
3,TM7SF3 (UniProt Q9NS93),0.089
4,TIMM10B (UniProt Q9Y5J6),-0.022
5,TLK1 (UniProt Q9UKI8),0.022
6,SLC30A7 (UniProt Q8NEW0),0.059
7,SLC35B1 isoform 2 (UniProt P78383),0.132
8,STX7 (UniProt O15400),-0.039
9,TARS2 (UniProt Q9BW92),0.015
10,SUPT5H (UniProt O00267),0.076
11,SMIM20 isoform 2 (UniProt Q8N5G0),-0.055
12,TANK (UniProt Q92844),0.064

# Compound: COC(=O)[C@H](CCSC)NC(=O)C1=C(C=C(C=C1)NC[C@H](CS)N)C2=CC=CC=C2
# Assay: as above
# Summary of the method: as §1
row,Target,log2 fold change
1,SLC44A2 isoform 2 (UniProt Q8IWA5),0.02
2,STK38L (UniProt Q9Y2H1),-0.073
3,SLC35F6 (UniProt Q8N357),0.007
4,SLC27A1 (UniProt Q6PCB7),-0.183
5,SRSF6 (UniProt Q13247),0.018
6,TATDN2 (UniProt Q93075),-0.031
7,TENT5C (UniProt Q5VWP2),-0.011
8,TMBIM1 (UniProt Q969X1),0.051
9,SNRNP40 (UniProt Q96DI7),-0.034
10,SPART (UniProt Q8N0X7),-0.014
11,SRSF4 (UniProt Q08170),0.023
12,SMDT1 (UniProt Q9H4I9),0.003
13,SNX1 (UniProt Q13596),-0.026
14,THADA (UniProt Q6YHU6),-0.014
15,SMARCB1 (UniProt Q12824),0.144
16,TACC2 (UniProt O95359),0.039
17,SYNE1 (UniProt Q8NF91),0.076

row,Target,log2 fold change
1,STARD3 (UniProt Q14849),-0.014
2,SNX15 (UniProt Q9NRS6),0.025
3,SRCAP (UniProt Q6ZRS2),-0.015
4,THYN1 (UniProt Q9P016),-0.029
5,SURF2 (UniProt Q15527),-0.016
6,SPCS2 (UniProt Q15005),0.021
7,STAM2 (UniProt O75886),-0.019
8,SP100 isoform 4 (UniProt P23497),0.095
9,TIMM10B (UniProt Q9Y5J6),-0.117
10,TLK1 (UniProt Q9UKI8),-0.033
11,SLC30A7 (UniProt Q8NEW0),0.029
12,SLC35B1 isoform 2 (UniProt P78383),-0.127
13,STX7 (UniProt O15400),-0.02
14,TARS2 (UniProt Q9BW92),0.039
15,SUPT5H (UniProt O00267),-0.017
16,SMIM20 isoform 2 (UniProt Q8N5G0),-0.143
17,TANK (UniProt Q92844),-0.03

# Compound: COC1=CC=C(C=C1)CN2C=CC3=C2C=C(C=C3)C(=O)NO
# Assay: as above
# Summary of the method: as §1
row,Target,log2 fold change
1,SLC44A2 isoform 2 (UniProt Q8IWA5),0.018
2,STK38L (UniProt Q9Y2H1),-0.007
3,SLC27A1 (UniProt Q6PCB7),-0.263
4,SRSF6 (UniProt Q13247),-0.209
5,TATDN2 (UniProt Q93075),-0.011
6,TENT5C (UniProt Q5VWP2),-0.133
7,SNRNP40 (UniProt Q96DI7),-0.039
8,SPART (UniProt Q8N0X7),-0.073
9,SRSF4 (UniProt Q08170),-0.085
10,SMDT1 (UniProt Q9H4I9),-0.053
11,SNX1 (UniProt Q13596),-0.021
12,THADA (UniProt Q6YHU6),0.019
13,SMARCB1 (UniProt Q12824),-0.116
14,SRFBP1 (UniProt Q8NEF9),0.013
15,SYNE1 (UniProt Q8NF91),0.316
16,STARD3 (UniProt Q14849),0

row,Target,log2 fold change
1,SNX15 (UniProt Q9NRS6),-0.166
2,SRCAP (UniProt Q6ZRS2),-0.083
3,THYN1 (UniProt Q9P016),-0.01
4,SURF2 (UniProt Q15527),0.038
5,TANGO6 (UniProt Q9C0B7),-0.025
6,SPCS2 (UniProt Q15005),0.5 (active)
7,STAM2 (UniProt O75886),-0.006
8,SP100 isoform 4 (UniProt P23497),0.05
9,TM7SF3 (UniProt Q9NS93),-0.002
10,TLK1 (UniProt Q9UKI8),-0.011
11,SLC30A7 (UniProt Q8NEW0),-0.105
12,SLC35B1 isoform 2 (UniProt P78383),-0.106
13,STX7 (UniProt O15400),0.065
14,TARS2 (UniProt Q9BW92),-0.487 (active)
15,SUPT5H (UniProt O00267),0.02
16,TANK (UniProt Q92844),0.017
